Source: the supplement of paper PMC10849652
The full data set covers some 8,800 targets. This sample favours those with a hit. About 0.5% of all pairs of compound and target were hits. Unmarked numbers belong to inactive results.

Compound: Cc1cccc(CC(=O)N2CCc3c2ccc(-c2cn(C)c4ncnc(N)c24)c3F)n1
Experiment: log2 fold change, soluble protein after heating vs DMSO (PISA); higher = thermal stabilisation; K562 lysate, 10 uM; active = over 0.2 and 3.5 SD of the protein, either way, in both replicates (recomputed)
In short: (§1)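 Log-two fold change in thermal stability relative to solvent controls is reported from duplicates. For each sample, crude K562 extract from dounce-homogenised pellets in PBS pH 7.4 with 1 mM MgCl2, at 1 mg/mL protein, was treated with 10 μM compound for 30 min. Aliquots heated for 3 min across 48°C-58°C were pooled, brought to 0.5% NP-40 at 4°C and cleared at 21,000xg for 90 min. The supernatant was quantified by TMTpro 16plex LC-MS/MS with channel sums equalised.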

UniProt Q9NXU5, sequence (Q9NXU5 whole entry, looked up): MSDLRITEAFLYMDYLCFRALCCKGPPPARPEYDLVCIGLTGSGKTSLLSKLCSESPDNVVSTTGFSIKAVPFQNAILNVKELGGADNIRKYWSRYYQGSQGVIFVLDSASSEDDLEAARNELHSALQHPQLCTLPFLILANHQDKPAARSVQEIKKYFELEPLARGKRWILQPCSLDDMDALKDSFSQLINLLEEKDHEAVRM
UniProt P51825, sequence (P51825 whole entry, looked up): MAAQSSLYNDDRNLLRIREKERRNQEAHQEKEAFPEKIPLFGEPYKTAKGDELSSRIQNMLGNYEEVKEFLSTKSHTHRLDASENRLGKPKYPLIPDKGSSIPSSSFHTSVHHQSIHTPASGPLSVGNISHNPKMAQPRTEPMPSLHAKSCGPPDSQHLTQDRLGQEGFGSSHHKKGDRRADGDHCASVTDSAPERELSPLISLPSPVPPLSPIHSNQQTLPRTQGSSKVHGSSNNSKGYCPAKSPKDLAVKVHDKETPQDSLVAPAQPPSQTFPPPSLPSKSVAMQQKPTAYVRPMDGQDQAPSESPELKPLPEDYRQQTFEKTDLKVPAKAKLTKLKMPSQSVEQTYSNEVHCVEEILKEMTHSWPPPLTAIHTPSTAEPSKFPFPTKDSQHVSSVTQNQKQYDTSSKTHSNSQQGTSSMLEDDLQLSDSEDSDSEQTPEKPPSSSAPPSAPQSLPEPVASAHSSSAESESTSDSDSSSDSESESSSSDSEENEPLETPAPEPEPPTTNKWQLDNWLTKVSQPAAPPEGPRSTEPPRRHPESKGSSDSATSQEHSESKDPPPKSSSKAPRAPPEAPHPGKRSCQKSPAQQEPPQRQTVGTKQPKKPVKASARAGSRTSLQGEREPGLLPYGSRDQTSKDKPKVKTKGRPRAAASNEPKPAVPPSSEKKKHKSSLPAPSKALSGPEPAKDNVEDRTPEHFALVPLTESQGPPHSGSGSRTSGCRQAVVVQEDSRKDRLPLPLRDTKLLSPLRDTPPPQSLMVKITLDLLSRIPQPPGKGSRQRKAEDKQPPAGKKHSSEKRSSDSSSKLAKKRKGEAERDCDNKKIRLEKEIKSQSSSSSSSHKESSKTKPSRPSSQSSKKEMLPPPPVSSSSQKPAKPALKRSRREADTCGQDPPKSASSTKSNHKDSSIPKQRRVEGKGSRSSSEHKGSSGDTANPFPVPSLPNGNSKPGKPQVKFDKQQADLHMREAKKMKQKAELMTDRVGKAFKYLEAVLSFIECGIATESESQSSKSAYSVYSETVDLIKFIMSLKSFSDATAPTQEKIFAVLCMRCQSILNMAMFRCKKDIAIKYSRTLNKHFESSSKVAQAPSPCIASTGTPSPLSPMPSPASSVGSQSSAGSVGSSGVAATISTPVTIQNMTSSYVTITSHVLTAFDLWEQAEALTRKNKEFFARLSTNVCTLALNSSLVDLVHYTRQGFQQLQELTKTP
UniProt Q9Y303, sequence (Q9Y303 whole entry, looked up): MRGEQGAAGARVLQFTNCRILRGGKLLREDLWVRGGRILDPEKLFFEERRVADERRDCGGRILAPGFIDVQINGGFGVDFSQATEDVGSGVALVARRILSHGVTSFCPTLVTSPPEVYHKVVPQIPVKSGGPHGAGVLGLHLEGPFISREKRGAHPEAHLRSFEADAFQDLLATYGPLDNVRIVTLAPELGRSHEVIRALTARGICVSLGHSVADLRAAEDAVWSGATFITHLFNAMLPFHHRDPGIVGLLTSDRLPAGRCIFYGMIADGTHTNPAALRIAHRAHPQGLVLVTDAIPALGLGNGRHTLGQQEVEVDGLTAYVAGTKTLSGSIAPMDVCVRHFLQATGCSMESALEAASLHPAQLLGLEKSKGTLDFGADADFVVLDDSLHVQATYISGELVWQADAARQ
UniProt O43182, sequence (O43182 whole entry, looked up): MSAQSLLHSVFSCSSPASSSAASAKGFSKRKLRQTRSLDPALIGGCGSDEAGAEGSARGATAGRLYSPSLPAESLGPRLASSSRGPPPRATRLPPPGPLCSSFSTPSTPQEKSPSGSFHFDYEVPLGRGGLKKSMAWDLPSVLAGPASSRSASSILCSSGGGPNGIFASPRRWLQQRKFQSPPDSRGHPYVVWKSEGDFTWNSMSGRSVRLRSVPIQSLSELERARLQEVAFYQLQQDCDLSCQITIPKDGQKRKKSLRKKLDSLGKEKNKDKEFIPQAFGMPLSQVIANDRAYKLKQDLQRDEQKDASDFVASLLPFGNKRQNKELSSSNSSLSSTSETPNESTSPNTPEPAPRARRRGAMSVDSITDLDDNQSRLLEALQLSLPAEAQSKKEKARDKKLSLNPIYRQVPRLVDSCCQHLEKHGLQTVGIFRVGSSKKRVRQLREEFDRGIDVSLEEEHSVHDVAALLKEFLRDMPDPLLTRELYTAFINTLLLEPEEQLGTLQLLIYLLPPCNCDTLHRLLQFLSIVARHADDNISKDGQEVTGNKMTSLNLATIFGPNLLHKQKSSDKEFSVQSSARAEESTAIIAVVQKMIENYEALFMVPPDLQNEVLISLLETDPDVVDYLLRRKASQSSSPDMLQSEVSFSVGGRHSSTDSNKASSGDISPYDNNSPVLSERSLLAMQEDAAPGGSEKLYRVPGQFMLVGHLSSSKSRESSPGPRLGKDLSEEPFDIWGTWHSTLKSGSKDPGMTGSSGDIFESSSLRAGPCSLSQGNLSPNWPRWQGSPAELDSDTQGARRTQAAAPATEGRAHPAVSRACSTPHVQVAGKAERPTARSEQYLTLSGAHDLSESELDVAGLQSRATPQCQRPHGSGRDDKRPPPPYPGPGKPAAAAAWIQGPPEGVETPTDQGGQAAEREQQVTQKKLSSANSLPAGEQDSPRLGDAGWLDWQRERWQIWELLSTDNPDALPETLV
UniProt Q6NXE6, sequence (Q6NXE6 whole entry, looked up): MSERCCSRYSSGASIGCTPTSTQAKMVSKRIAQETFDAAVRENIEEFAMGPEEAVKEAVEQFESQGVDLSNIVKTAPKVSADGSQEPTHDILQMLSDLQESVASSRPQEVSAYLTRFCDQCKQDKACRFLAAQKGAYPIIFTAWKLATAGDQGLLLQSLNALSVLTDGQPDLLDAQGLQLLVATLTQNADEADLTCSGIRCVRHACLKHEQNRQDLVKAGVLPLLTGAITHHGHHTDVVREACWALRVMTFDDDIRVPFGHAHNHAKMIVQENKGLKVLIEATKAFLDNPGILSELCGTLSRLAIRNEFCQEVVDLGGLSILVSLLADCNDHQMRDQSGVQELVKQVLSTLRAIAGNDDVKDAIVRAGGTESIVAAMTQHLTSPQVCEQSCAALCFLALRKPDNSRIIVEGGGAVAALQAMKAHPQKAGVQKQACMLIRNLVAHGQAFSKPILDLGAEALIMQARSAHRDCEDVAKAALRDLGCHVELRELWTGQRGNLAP
UniProt Q9BXX3, sequence (Q9BXX3 whole entry, looked up): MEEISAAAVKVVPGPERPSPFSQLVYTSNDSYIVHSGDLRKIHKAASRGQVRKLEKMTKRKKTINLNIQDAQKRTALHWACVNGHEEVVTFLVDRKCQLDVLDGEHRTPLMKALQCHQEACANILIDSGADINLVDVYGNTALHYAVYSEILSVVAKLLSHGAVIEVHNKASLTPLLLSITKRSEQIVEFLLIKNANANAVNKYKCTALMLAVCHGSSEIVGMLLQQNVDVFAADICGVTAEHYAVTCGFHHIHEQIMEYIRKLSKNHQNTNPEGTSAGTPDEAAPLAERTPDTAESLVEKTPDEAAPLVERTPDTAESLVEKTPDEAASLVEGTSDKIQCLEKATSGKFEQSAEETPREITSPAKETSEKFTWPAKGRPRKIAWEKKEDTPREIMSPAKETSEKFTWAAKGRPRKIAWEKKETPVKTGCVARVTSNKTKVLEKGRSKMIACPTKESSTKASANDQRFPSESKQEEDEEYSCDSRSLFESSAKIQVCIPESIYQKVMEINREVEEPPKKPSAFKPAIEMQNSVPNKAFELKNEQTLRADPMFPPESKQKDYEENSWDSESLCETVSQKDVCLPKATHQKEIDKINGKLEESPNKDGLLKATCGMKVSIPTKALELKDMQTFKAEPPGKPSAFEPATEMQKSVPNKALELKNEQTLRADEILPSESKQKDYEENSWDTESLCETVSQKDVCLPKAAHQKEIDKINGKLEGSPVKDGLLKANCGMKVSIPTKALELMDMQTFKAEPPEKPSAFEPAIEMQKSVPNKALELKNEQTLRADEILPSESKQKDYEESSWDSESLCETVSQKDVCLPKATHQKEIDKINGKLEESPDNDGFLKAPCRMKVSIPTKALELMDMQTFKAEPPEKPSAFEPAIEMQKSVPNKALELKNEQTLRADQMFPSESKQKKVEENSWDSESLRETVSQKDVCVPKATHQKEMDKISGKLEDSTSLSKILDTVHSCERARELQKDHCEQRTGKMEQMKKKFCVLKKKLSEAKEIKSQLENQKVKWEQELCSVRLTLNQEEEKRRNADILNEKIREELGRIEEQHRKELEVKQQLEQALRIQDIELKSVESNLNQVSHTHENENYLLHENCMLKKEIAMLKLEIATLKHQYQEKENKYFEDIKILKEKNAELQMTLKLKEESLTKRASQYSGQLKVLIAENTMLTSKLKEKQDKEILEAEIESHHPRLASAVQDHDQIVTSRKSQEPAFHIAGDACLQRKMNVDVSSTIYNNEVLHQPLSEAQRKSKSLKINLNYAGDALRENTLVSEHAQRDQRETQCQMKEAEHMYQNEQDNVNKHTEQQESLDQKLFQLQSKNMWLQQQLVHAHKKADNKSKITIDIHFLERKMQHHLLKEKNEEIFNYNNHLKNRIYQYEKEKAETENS
UniProt P07311, sequence (P07311 whole entry, looked up): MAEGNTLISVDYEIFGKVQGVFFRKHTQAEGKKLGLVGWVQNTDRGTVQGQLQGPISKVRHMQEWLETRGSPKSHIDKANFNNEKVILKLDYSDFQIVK
UniProt P39687, sequence (P39687 whole entry, looked up): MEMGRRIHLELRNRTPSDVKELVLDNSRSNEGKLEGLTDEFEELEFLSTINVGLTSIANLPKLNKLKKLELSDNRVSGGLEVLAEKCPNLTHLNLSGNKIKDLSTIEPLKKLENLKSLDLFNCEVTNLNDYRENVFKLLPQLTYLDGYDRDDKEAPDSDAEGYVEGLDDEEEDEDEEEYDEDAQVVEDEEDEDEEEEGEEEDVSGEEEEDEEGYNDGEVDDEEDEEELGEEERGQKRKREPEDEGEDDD

In order of falling log2 fold change:
1. ANKRD30A (UniProt Q9BXX3)  0.918
2. ACSL1 (UniProt P33121)  0.061
3. AMDHD2 isoform 3 (UniProt Q9Y303)  0.009
4. AKAP11 (UniProt Q9UKA4)  -0.005
5. ARMC6 (UniProt Q6NXE6)  -0.009
6. ARHGAP6 (UniProt O43182)  -0.022
7. ANXA5 (UniProt P08758)  -0.065
8. ALDH2 (UniProt P05091)  -0.077
9. ACYP1 (UniProt P07311)  -0.091
10. ACTG1 (UniProt I3L4N8)  -0.096
11. ARL15 (UniProt Q9NXU5)  -0.118

In the case of AFF1 isoform 2 (UniProt P51825), the log2 fold change is reported as 0.696 (active).

Compound: Cc1cn(-c2cc(NC(=O)c3ccc(C)c(Nc4nccc(-c5cccnc5)n4)c3)cc(C(F)(F)F)c2)cn1 [nilotinib]
Experiment: as above
In short: as §1

In order of rising log2 fold change:
1. AFF1 isoform 2 (UniProt P51825)  -0.069
2. ACTG1 (UniProt I3L4N8)  -0.068
3. ALDH6A1 (UniProt Q02252)  -0.053
4. ARHGAP25 isoform 4 (UniProt P42331)  -0.037
5. ASB6 (UniProt Q9NWX5)  -0.024
6. ARHGAP21 (UniProt Q5T5U3)  -0.017
7. ACYP1 (UniProt P07311)  -0.014
8. AKT2 (UniProt P31751)  -0.013
9. ANXA1 (UniProt P04083)  -0.01
10. ANKRD30A (UniProt Q9BXX3)  -0.008
11. ARL15 (UniProt Q9NXU5)  -0.008
12. ARAF (UniProt P10398)  -0.005
13. ANAPC7 (UniProt Q9UJX3)  -0.004
14. ACSL1 (UniProt P33121)  -0.004
15. ANP32A (UniProt P39687)  -0.003
16. ARHGAP6 (UniProt O43182)  -0.003
17. AKAP11 (UniProt Q9UKA4)  -0.001
18. ARMC6 (UniProt Q6NXE6)  -0.001
19. AP5B1 (UniProt Q2VPB7)  0.001
20. ALDH5A1 isoform 2 (UniProt P51649)  0.003
21. AK2 (UniProt P54819)  0.003
22. AMDHD2 isoform 3 (UniProt Q9Y303)  0.011
23. ANXA11 (UniProt P50995)  0.014
24. ANKRD27 (UniProt Q96NW4)  0.016
25. ADD1 isoform 3 (UniProt P35611)  0.027
26. ACAT1 (UniProt P24752)  0.028
27. ALDH2 (UniProt P05091)  0.028
28. ANXA5 (UniProt P08758)  0.031
29. ANKRD54 (UniProt Q6NXT1)  0.053
30. ANP32E (UniProt Q9BTT0)  0.075
31. ALG13 (UniProt Q9NP73)  0.089
32. ABHD13 (UniProt Q7L211)  0.152
33. ARFGAP1 (UniProt Q8N6T3)  0.159

In the case of AKAP8L (UniProt Q9ULX6), the log2 fold change is reported as -0.267 (active).
In the case of AKAP8 (UniProt O43823), the log2 fold change is reported as -0.3 (active).

Compound: Cc1nc(Nc2n[nH]c3c2CN(C(=O)N[C@H](CN(C)C)c2ccccc2)C3(C)C)c2sccc2n1
Experiment: as above
In short: as §1

In order of falling log2 fold change:
1. ALDH6A1 (UniProt Q02252)  0.161
2. ACTG1 (UniProt I3L4N8)  0.104
3. ARFGAP1 (UniProt Q8N6T3)  0.1
4. ANKRD27 (UniProt Q96NW4)  0.049
5. ARHGAP25 isoform 4 (UniProt P42331)  0.039
6. AKAP8 (UniProt O43823)  0.039
7. ANP32A (UniProt P39687)  0.03
8. ANP32E (UniProt Q9BTT0)  0.025
9. AKAP8L (UniProt Q9ULX6)  0.022
10. AFF1 isoform 2 (UniProt P51825)  0.022
11. ARL15 (UniProt Q9NXU5)  0.021
12. ACYP1 (UniProt P07311)  0.019
13. ARAF (UniProt P10398)  0.018
14. ASB6 (UniProt Q9NWX5)  0.01
15. ACSL1 (UniProt P33121)  -0.002
16. ANKRD54 (UniProt Q6NXT1)  -0.003
17. AKT2 (UniProt P31751)  -0.004
18. ADD1 isoform 3 (UniProt P35611)  -0.005
19. AK2 (UniProt P54819)  -0.006
20. ANAPC7 (UniProt Q9UJX3)  -0.006
21. ARMC6 (UniProt Q6NXE6)  -0.006
22. ANXA5 (UniProt P08758)  -0.008
23. ANXA1 (UniProt P04083)  -0.009
24. ALG13 (UniProt Q9NP73)  -0.012
25. ANKRD30A (UniProt Q9BXX3)  -0.012
26. ARHGAP21 (UniProt Q5T5U3)  -0.014
27. ARHGAP6 (UniProt O43182)  -0.014
28. ANXA11 (UniProt P50995)  -0.017
29. ALDH2 (UniProt P05091)  -0.017
30. ALDH5A1 isoform 2 (UniProt P51649)  -0.019
31. ACAT1 (UniProt P24752)  -0.021
32. AP5B1 (UniProt Q2VPB7)  -0.033
33. AKAP11 (UniProt Q9UKA4)  -0.06
34. AMDHD2 isoform 3 (UniProt Q9Y303)  -0.076
35. ABHD13 (UniProt Q7L211)  -0.186
